Screening results: PubChem, several laboratories
TPT1 inhibitor = C. albicans TPT1 enzyme inhibition; recombinant caTPT1, FP RNA substrate dephosphorylation; inhibition, % at 5 µM; 300,000 compounds, 0.81% hits;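 active = inhibition above the mean of all tested compounds plus 3 SD, set per screening campaign, cut at about 24% in these data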;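 note: plate controls were DMSO alone for no effect and ferristatin control at 100 nM for full effect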
GRIN3A LBD mod = NR3A (human) ligand-binding domain modulation. 340,000 compounds, 2.5% hits. AID 1259313. Tm shift relative to glycine control, % at 25 µM. NR3A LBD differential scanning fluorimetry, Tm shift; 0% = protein alone, 100% = glycine-bound protein;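 active = melting temperature shift of at least 10% of the positive control shift, at one fixed dose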
EBNA-1 inhibitor = blocks EBNA-1 binding to DNA; inhibition, % at 14.8 µM; 300,000 compounds, 0.34% hits; AID 1950; EBNA-1 DNA binding, fluorescence polarization; in the data active = inhibition above about 28%
ZTA counter = ZTA (EBV) inhibition in EBNA-1 counter-screen | inhibition, % at 11 µM | ZTA-DNA binding, fluorescence polarization | P03206 | 320,000 compounds, 0.15% hits; in the data active = inhibition above about 33%
Target sequence (P03206 whole entry, looked up): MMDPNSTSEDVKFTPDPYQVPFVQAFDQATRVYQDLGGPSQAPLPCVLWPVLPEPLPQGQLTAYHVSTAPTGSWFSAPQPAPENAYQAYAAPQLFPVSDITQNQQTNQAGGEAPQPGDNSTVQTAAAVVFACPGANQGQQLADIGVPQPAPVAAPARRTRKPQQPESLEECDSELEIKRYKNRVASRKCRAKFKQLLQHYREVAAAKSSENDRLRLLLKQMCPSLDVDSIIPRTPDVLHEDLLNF
dFosB activator = activators of mouse delta FosB homodimer | purified delta FosB, TAMRA-CDK5 oligo fluorescence polarization; percent of positive-control signal above neutral wells | activation, % at 25 µM | 340,000 compounds, 0.99% hits;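 active = mean activation above about 17%, with every replicate also reaching it, limit read from the data, passing the limit was not always enough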
Rpn11 block = blocks the human proteasome subunit Rpn11; O00487; human 26S proteasome, Ub4-pepOG fluorescence polarization; 20S core pre-blocked with epoxomicin; inhibition, % at 20 µM; 360,000 compounds, 0.59% hits; AID 588493;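 active = inhibition at 20 µM, scaled to each plate's controls, above about 33%, limit read from the data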
caTPT1 confirm = confirmation of Candida albicans TPT1 inhibitors; shares compounds with TPT1 inhibitor; AID 2149; 2,400 compounds, 74% hits; recombinant caTPT1, fluorescence polarization, RNase T1 coupled; inhibition, % at 5 µM;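 active = inhibition above the primary screen limit, the mean inhibition of all tested compounds plus 3 SD, cut at about 25% in these data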
RNase T1 counter = blocks Aspergillus oryzae RNase T1, a TPT1 counter-screen | shares compounds with TPT1 inhibitor | RNase T1 cleavage, fluorescence polarization, 1536-well | inhibition, % at 5 µM | 2,400 compounds, 83% hits;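 active = inhibition above the solvent-only control well mean plus 3 SD, limit set per screening run, cut at about 23% in these data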;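 note: plate controls were DMSO wells with enzyme for no effect and wells without RNase T1 for full effect; inhibitors block cleavage so intact labeled substrate keeps polarization high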
Target sequence (P00651 whole entry, looked up): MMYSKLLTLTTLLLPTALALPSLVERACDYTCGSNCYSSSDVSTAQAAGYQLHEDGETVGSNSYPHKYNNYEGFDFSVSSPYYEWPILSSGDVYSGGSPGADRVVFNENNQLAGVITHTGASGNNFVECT
The depositor's hits bear a star; · = not tested or not shown. Shown are actives, neighbours in structure and some others; about 4.5% of the full set was active somewhere.

SMILES	TPT1 inhibitor	GRIN3A LBD mod	EBNA-1 inhibitor	ZTA counter	dFosB activator	Rpn11 block	caTPT1 confirm	RNase T1 counter
CCOc1ccc(S(=O)(=O)N(C)c2ccc(OCC(=O)NCCc3ccc(OC)cc3)cc2)cc1	-1	1	-10	-4	0	1	·	·
COc1cc(C2C(C#N)=C(N)Oc3cc(N(C)C)ccc32)cc2c1OCO2 (stereo not given)	100*	-9	-2	-9	2	·	98*	99*
CC[C@@H]1C(c2ccccc2)=NN(c2ccc(Br)cc2)[C@H]1C(=O)N1CCOC1=O	·	9	·	·	-5	8	·	·
CC(=O)c1sc(N/N=C\c2ccccc2O)nc1C	136*	7	0	15	-3	·	118*	115*
Cc1cccc(-c2noc(CNC(=O)c3ccoc3C)n2)c1	34*	-2	5	17	-11	·	65*	74*
CC(=O)Nc1ccc(S(=O)(=O)Nc2nc3ccccc3nc2Nc2ccc(N)cc2)cc1	77*	6	12	-7	-15	·	62*	69*
Nc1nc(SCC(=O)c2c(N)n(Cc3ccccc3)c(=O)[nH]c2=O)n[nH]1	-2	-3	-8	-14	-4	-6	·	·
CC(C)(C)c1ccc(C(=O)O)c(C(=O)c2ccccc2)c1	-5	-2	0	0	-11	-6	·	·
COc1ccccc1NC(=O)Nc1sccc1-c1nc2ccccc2s1	33*	10	0	-3	·	36	34*	49*
Cc1ccc(C(=O)NCC(=O)OCC(=O)c2ccc3c(c2)OCCO3)cc1C	2	7	-4	-13	-11	3	·	·
Cc1ccc2nc(-c3ccc(NC(=O)COC(=O)c4ccc([N+](=O)[O-])o4)cc3)sc2c1	0	-1	-1	7	-9	4	·	·
CCn1c(SCC(=O)Nc2cccc(NC(C)=O)c2)nc2c([nH]c3ccccc32)c1=O	3	-7	-3	4	9	-5	·	·
O=C(c1cc(F)c(F)cc1Cl)N1CCN(c2ncccn2)CC1	-7	2	-7	-25	1	-1	·	·
C(=N\NC1=Nc2cccc3cccc1c23)/c1ccccc1	26*	-2	10	2	9	-76	42*	58*
O=C(N/N=C/c1cc(Cl)cc(Cl)c1O)c1ccncc1	40*	-3	1	0	-7	·	37*	49*
COc1ccc(O)c(/C=C2/SC(=S)N(Cc3ccccc3)C2=O)c1	93*	16*	-10	-10	-5	·	104*	103*
CC1(c2ccc3ccccc3c2)NC(=O)N(CC(=O)NCc2cccs2)C1=O (stereo not given)	0	1	3	5	-7	1	·	·
O=C(CCN1C(=O)/C(=C/c2cccs2)SC1=S)N1CCCCC1	33*	2	4	-7	-2	30	34*	46*
CCOc1ccc(Cn2c(O)cc(=O)[nH]c2=O)cc1	39*	-3	-5	12	8	14	19	24*
CCOc1ccc(C2=C/C(=C/c3cccnc3)C(=O)O2)cc1	83*	-21	7	19	5	13	69*	78*
Clc1ccc(N=c2ssnc2Cl)nc1	-1	2	2	-8	-3	10	·	·
COc1ccc2c(c1)[C@H]1[C@H](CO2)[C@H](c2ccccc2)[C@]2(C)C(=O)N[C@H](C)C(=O)N12	·	-1	·	-4	0	-4	·	·
CC1(C)CC(=O)C(C2=NC3(CCCCCC3)Cc3ccccc32)=C(O)C1	28*	-1	-6	-11	-9	5	-1	4
COc1ccc(N=Cc2cc3c(cc2O)OC(N)=C(C#N)C3c2ccccc2)cc1 (stereo not given)	55*	9	-2	-19	0	·	78*	88*
